Rows were chosen to be rich in hits. Some 5.2% of all compounds tested hit in one or more screens of this group.
mIDH1 inhibitor: inhibitors of human mutant IDH1 R132H. IDH1-R132H enzyme, NADPH consumption, diaphorase/resazurin fluorescence. Potency, µM (highest dose often 76.6 µM), without a hit: top-dose activity change, negative = inhibition, most hits filed as inhibitors. actives 0.093% (n = 390,000); note: potency is the fitted concentration of half-maximal effect; % is set by controls: 0 for no effect and ±100 for the full control effect; nearly all actives have a fitted effect of over 65% in size
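IDH1-R132H (0.5 ug/mL) preincubated 30 min with compound, then NADPH (0.016 mM) and alpha-KG (2 mM) added; 80 min at RT, pH 7.5. Remaining NADPH coupled via diaphorase/resazurin to fluorescence (540/590 nm); concentration-response curves normalized to no-enzyme control.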
VDR inhibitor: vitamin D3 receptor (human) inhibition; VDR-SRC2-3 peptide fluorescence polarization, 2 h; actives 0.93% (n = 400,000); Potency, µM, without a hit: max response, negative = inhibition, usual class: inhibitors; note: potency is the fitted concentration of half-maximal effect; % is set by controls: 0 for no effect and ±100 for the full control effect
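FP read-out; VDR + SRC2-3 coactivator peptide; 23 nl compound by pintool; 2 h RT incubation; reagents held at 4 deg C, protected from light.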
rTrxR1 inhibitor: blocks rat thioredoxin reductase 1 | recombinant rTrxR1, NADPH fluorescence consumption, selenite substrate | Potency, µM (top dose mostly 114 µM), for inactives: at the top dose activity change, negative = inhibition, hits mostly inhibitors | actives 1% (n = 390,000) | AID 588453; note: potency is the fitted concentration of half-maximal effect; % is set by controls: 0 for no effect and ±100 for the full control effect; nearly all actives have a fitted effect of over 65% in size
Target sequence (O89049 whole entry, looked up): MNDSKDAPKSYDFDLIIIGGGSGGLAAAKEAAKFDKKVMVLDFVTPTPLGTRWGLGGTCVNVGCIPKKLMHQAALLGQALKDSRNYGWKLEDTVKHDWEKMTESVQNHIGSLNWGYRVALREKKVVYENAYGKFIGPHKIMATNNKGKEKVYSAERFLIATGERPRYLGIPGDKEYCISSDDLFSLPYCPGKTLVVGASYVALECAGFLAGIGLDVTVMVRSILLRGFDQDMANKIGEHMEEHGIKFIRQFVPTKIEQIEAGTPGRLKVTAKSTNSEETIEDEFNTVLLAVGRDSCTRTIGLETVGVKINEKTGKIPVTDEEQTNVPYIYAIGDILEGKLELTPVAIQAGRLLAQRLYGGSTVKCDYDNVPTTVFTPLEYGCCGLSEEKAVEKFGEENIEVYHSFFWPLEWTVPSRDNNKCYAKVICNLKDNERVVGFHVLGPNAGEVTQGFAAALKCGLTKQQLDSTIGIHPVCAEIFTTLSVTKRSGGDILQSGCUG
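Rat TrxR1 (90 nM in the dispensed reagent) was pre-reduced with 400 uM NADPH for 5 min at room temperature, then incubated with compound for 15 min. After 400 uM selenite was added, NADPH fluorescence (Ex 340/Em 450 nm) was followed for 8 min.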
TrxR1 substrate: substrates of rat thioredoxin reductase 1; O89049; purified TrxR1 substrate turnover, NADPH consumption readout; Potency, µM (highest dose often 114 µM), for inactives: top-dose activity change, negative = substrate turnover; actives 0.01% (n = 390,000); AID 588456; note: potency is the fitted concentration of half-maximal effect; % is set by controls: 0 for no effect and ±100 for the full control effect; nearly all actives have a fitted effect of over 50% in size
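Rat TrxR1, dispensed at 90 nM, was prereduced with 400 uM NADPH (final) for 5 min at ~22 deg C, then incubated with compound 15 min before 400 uM selenite. A first-read NADPH fluorescence drop versus no-compound background flagged substrates.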
Sfp inh: inhibitors of Bacillus subtilis Sfp phosphopantetheinyl transferase; Q9F4F7; Biochemical Sfp PPTase activity, qHTS; Potency, µM, for inactives: largest response in the series, negative = inhibition, actives largely listed as inhibitors; actives 3.5% (n = 310,000);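 note: the enzyme is Sfp with the accession as filed and its product quenches rhodamine fluorescence; potency is the fitted concentration of half-maximal effect; 0% = enzyme reaction without inhibitor and -100% = no enzyme wells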
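Reaction rates are the 30-min fluorescence difference (ex 525, em 598 nm) in wells containing 15 nM Sfp, 5 uM rhodamine-CoA and 12.5 uM BHQ-2-YbbR at pH 7.6 with 10 mM MgCl2.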
PLK1 PBD inh: blocks phosphopeptide binding to human PLK1 polo-box domain | Plk1 PBD binding of FITC phosphopeptide, fluorescence polarization | P53350 | actives 2.8% (n = 360,000) | Potency, µM, for the others: max response, negative = inhibition, most hits filed as inhibitors; note: potency is the fitted concentration of half-maximal effect; series mostly up to about 57 µM; % is set by controls: 0 for no effect and ±100 for the full control effect; nearly all actives have a fitted effect of over 65% in size
USP1-UAF1 confirm: blocks human USP1/UAF1 cleavage of Ub-Rhodamine; Ub-Rhodamine cleavage, fluorescence kinetic read; actives 50% (n = 50); AID 540327; Potency, µM (top dose mostly 114 µM), inactives show at the top dose activity change, negative = inhibition, most hits filed as inhibitors; shares compounds with VDR inhibitor
VDR inh confirm: inhibits human vitamin D receptor, primary hit validation | shares compounds with VDR inhibitor | AID 602199 | VDR-coactivator inhibition assay, qHTS confirmation | Potency, µM, usual class: inhibitors | actives 89% (n = 840); note: potency is the fitted concentration of half-maximal effect
VDR FP: VDR (human) coactivator binding inhibition, fluorescein polarization. actives 48% (n = 840). Potency, µM (doses to about 57.1 µM), for inactives: top-dose activity change, negative = inhibition, hits mostly inhibitors. AID 602200. VDR-coactivator binding, fluorescein fluorescence polarization. shares compounds with VDR inhibitor; note: potency is the fitted concentration of half-maximal effect
VDR bla reporter: VDR (human) inhibition, cell-based beta-lactamase validation; AID 602202; shares compounds with VDR inhibitor; VDR beta-lactamase reporter cells, FRET ratio; cells co-treated with VDR agonist LG190178; actives 23% (n = 840); Potency, µM (doses to about 46.1 µM), inactives show top-dose activity change, negative = inhibition, actives largely listed as inhibitors; note: potency is the fitted concentration of half-maximal effect; % is set by controls: 0 for no effect and ±100 for the full control effect
VDR viability: cytotoxic in counter-screen for VDR inhibitors; shares compounds with VDR inhibitor; cytotoxicity counter-screen, cell viability, qHTS; Potency, µM (doses to about 48.3 µM), for inactives: at the highest dose activity change, negative = cytotoxicity, actives largely listed as cytotoxic; actives 18% (n = 840); AID 602204;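 note: potency is the fitted concentration of half-maximal effect; plate controls were DMSO for no effect and high-concentration cycloheximide for full effect; nearly all actives have a fitted effect of over 75% in size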
Starred values were filed as active, the others as inactive; ? = inconclusive; / = no result shown; ! = not confirmed by another sample; [ ] = remark or other dose. Calls come from the whole dose curve; as a rule, active = well fitted curve in the direction sought with a large enough effect; inconclusive = small, poorly fitted or top-dose-only effect, or another doubt; inactive = no such curve, though single readings can be large; an effect the other way counts as inactive or inconclusive.

SMILES	mIDH1 inhibitor	VDR inhibitor	rTrxR1 inhibitor	TrxR1 substrate	Sfp inh	PLK1 PBD inh	VDR inh confirm	VDR FP	VDR bla reporter	VDR viability	others
CN(C)c1cccc(CNC(=O)c2csc([C@H]3C[C@H](O)[C@@H](CO)O3)n2)c1	/	/	/	/	/	-8%	/	/	/	/
COC1=C(C(=O)c2ccccc2)C(=O)C2(CC=C(C)C)C[C@H](C(=O)OCC(F)(F)F)C(C)(C)[C@@]1(CC=C(C)C)C2=O (tested in a mixture with another compound)	/	-1%	/	/	1%	/	/	/	/	/
COC(CNC(=O)c1ccc2c3c(onc13)-c1ccccc1C2=O)OC	-3%	40µM*	?	-7%	18µM*	3.4µM*	3.8*	?	?	?
COc1ccc(C(C)=O)cc1COC(=O)CNC(=O)c1ccc(Cl)cc1	0%	-19%	?	6%	12%	?	/	/	/	/
Cc1cccc2c1NC(=O)/C2=C\C(=O)c1cccs1	-1%	?	-28%	-9%	-13%	-27%	6.3*	8.9µM*	23µM*	30µM*
CCN(CC)c1ccc(N=Cc2ccc([N+](=O)[O-])o2)cc1	14%	?	3.2µM*	6%	28µM*	-23%	7.9*	2%	3%	-8%
CN(C)[C@H]1C(=O)C(C(=O)NCN2CCCC2)=C(O)[C@]2(O)C(=O)C3=C(O)c4c(O)cccc4[C@@](C)(O)[C@H]3C[C@@H]12	/	32µM*	/	/	3%	/	/	/	/	/	USP1-UAF1 confirm=?
O=C(O)c1[nH]n(-c2ccc(S(=O)(=O)O)cc2)c(=O)c1N=Nc1ccc(S(=O)(=O)O)cc1	/	/	-17%	-23%	/	/	/	/	/	/
c1ccc(-c2nn3c(Cn4cnc5ccccc54)nnc3s2)cc1	13%	?	-11%	2%	10µM*	7.5µM*	20*	7.1µM*	-21%	-19%
N#C/C(=C\c1ccc(-c2cc(Cl)ccc2Cl)o1)C(=O)Nc1cccc2ncccc12	/	?	?	21%[57.1 µM]	/	/	/	/	/	/	USP1-UAF1 confirm=?
CCOC(=O)COc1ccccc1/C=C\[N+](=O)[O-]	5%	11µM*	2.8µM*	-2%	14µM*	7.5µM*	3.4*	?	4.6µM*	8.2µM*
C[C@@H]1c2ccccc2CN1CC1=NCCN1	/	3%	/	/	-5%	/	/	/	/	/	USP1-UAF1 confirm=-11%
COC(=O)c1c(NC(=O)CCCOc2ccc(C(C)(C)C)cc2)sc2c1C(C(=O)OC)CC2 (stereo not drawn)	-3%	?	1%	1%	/	/	/	/	/	/
CCc1ccc(C(=O)/C=C/c2ccc([N+](=O)[O-])o2)cc1	4%	32µM*	?	-4%	-6%	6µM*	6.7*	?	16µM*	?
Nc1ncnc2c1ncn2[C@@H]1O[C@H](CNCc2ccc(-c3cc(C(F)(F)F)ccc3Cl)o2)[C@@H](O)[C@H]1O	-3%	28µM*	-22%	-3%	/	-11%	?	?	11%	14%
COc1ccc(/C=C2\C(=O)N(c3c(Cl)cc(Cl)cc3Cl)N=C2NC(=O)c2cccc([N+](=O)[O-])c2)cc1	-24%	?	4.5µM*	-14%	?	0.75µM*	2.8*	1.3µM*	?	-14%
O=C(O)c1cccc(CN2C(=O)S/C(=C/c3cccc([N+](=O)[O-])c3)C2=O)c1	-1%	20µM*	-13%	-1%	71µM*	?	18*	22µM*	-23%	-8%
CC(C)OC(=O)[C@@H]1CC[C@H](C)[C@@H](CCCC=O)O1	/	3%	/	/	13%	/	/	/	/	/
Cc1noc(C)c1C(=O)N1CCC2(CCN(Cc3cc(C(F)(F)F)cc(C(F)(F)F)c3)CC2)CC1	/	-10%	/	/	8%	/	/	/	/	/
COc1ccc(S(=O)(=O)Nc2cc(SCC(=O)O)c(O)c3ccccc23)cc1	18%	?	-25%	-6%	7.1µM*	1.5µM*	16*	14µM*	?	?
CCc1ccc(CNc2ccc3c(c2)ncn3C(C)(C)C)cc1	-2%	12%	13%	2%	0%	-7%	/	/	/	/
Oc1cc2c(cc1C(c1ccc(Br)cc1)N1CCCC1)OCO2 (stereo not drawn)	19%	40µM*	2.5µM*	-18%[57.1 µM]	18µM*	1.5µM*	13*	10µM*	-4%	?
Oc1ccccc1C1CC(c2cccs2)=NC(c2ccc(Cl)cc2)N1 (stereo not drawn)	1%	?	?	-1%	-16%	-14%	/	/	/	/
CC1=NNC(=O)/C1=C\c1cn(-c2ccccc2)nc1-c1ccc(Cl)cc1	?	13µM*	-15%	-10%	7%	5.3µM*	?	11µM*	?	21µM*
COc1ccc(-c2nc(SCC(=O)NC3CCCC3)c(-c3ccc(F)cc3)[nH]2)cc1OC	-12%	-7%	2%	-9%	/	/	/	/	/	/
SMILES	mIDH1 inhibitor	VDR inhibitor	rTrxR1 inhibitor	TrxR1 substrate	Sfp inh	PLK1 PBD inh	VDR inh confirm	VDR FP	VDR bla reporter	VDR viability	others
O=C1Nc2ccc(Br)cc2C1=Nc1cccnc1	-26%	25µM*	-1%[57.1 µM]	14%[57.1 µM]	-2%	?	9.5*	-19%	17%	?
C=CC(C)(C)c1[nH]c2ccccc2c1C1=C(O)C(=O)C(c2c[nH]c3c(CC=C(C)C)cccc23)=C(O)C1=O	/	18µM*	/	/	-24%	/	/	/	/	/	USP1-UAF1 confirm=?
O=S(=O)(/N=C(/Sc1ccccc1)c1ccccc1)c1ccc(Cl)cc1	/	50µM*	23%	15%	/	/	7.1*	16µM*	-2%	?
COc1ccc(C(Nc2cc(C)ccn2)c2ccc3ccc(C)nc3c2O)cc1 (stereo not drawn)	3%	?	14µM*	3%	6%	15µM*	6.3*	3.5µM*	2%	8%
O=C(O)CCc1ccc(-c2cccs2)n1NC(=O)c1ccc(Cl)cc1Cl	10%	1%	?	7%	-7%	-16%	/	/	/	/
O=C1NC[C@H](c2ccccc2)N1	/	18%	/	/	-13%	/	/	/	/	/
COc1ccc(NC(=O)/C(Cl)=C(/Cl)S(=O)Cc2ccccc2)cn1 (stereo not drawn)	1%	14µM*	?	0%	40µM*	2.1µM*	4.2*	?	?	?

Assay outcomes as filed in PubChem.
